High-throughput results (PubChem BioAssay)
Only some compounds are listed: those with a hit (about 1.4% of all), similar ones and a draw of the others.
MbtI inh: MbtI salicylate synthase inhibitors, primary screen, biochemical, fluorescence intensity. P9WFX0. purified MbtI enzyme, fluorescence intensity read-out. inhibition, % (no concentration beside the values). 100,000 compounds, 0.89% hits. AID 493033, 2011; in the data active = inhibition mostly above about 56%, no sharp cut-off; inactive = mostly below about 77%
Mtb MenB inh: M. tuberculosis MenB inhibitors, primary screen, biochemical, absorbance | 1,4-dihydroxy-2-naphthoyl-CoA synthase (Mycobacterium tuberculosis (strain ATCC 25618 / … | MenB enzyme assay, absorbance read-out | inhibition, % (concentration not given with the values) | 100,000 compounds, 0.43% hits | AID 540299, 2011; in the data active = inhibition above about 21%, passing the limit was not always enough
Target sequence (P9WNP5 whole entry, looked up): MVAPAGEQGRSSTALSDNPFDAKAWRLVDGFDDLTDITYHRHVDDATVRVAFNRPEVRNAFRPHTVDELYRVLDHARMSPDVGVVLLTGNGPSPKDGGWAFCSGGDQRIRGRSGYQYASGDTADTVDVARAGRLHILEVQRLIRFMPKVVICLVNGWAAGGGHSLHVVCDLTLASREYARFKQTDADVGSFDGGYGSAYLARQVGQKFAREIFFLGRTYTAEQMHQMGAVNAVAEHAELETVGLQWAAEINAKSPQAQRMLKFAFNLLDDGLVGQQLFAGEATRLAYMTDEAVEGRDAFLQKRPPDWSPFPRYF
Polio RdRp inh: poliovirus RdRp elongation inhibitors, primary screen, biochemical, fluorescence polarization, total intensity; poliovirus polymerase elongation; active compounds read low; % elongation, % (compound at 16.7 µg/mL); 150,000 compounds, 0.66% hits; Genome polyprotein (Poliovirus type 1 (strain Mahoney)), P03300; in the data active = % elongation below about 90%
AID504770: growth inhibition of E. coli YBA685, primary screen, V. cholerae RctB inhibitors; E. coli YBA685 rctB-dependent plasmid, OD600 growth, 3 h; active compounds read low; z-score (no concentration beside the values); 130,000 compounds, 0.27% hits; in the data active = z-score below about -2, passing the limit was not always enough
Numbers stand for hits; . = inactive; / = no result given; ! = not active in a repeat.

SMILES	MbtI inh	Mtb MenB inh	Polio RdRp inh	AID504770
N#CCCn1c(SCC(=O)c2ccc(Cl)s2)nc2ccccc21	.	.	.	.
COCc1cc(C)nc2sc3c(c12)NCN(c1ccccc1)C3=O	.	.	.	.
Cc1ccc(C(=O)N/C(=C\c2cccnc2)C(=O)N2CC3CC(C2)c2cccc(=O)n2C3)cc1 (stereo not drawn)	.	.	.	.
Cc1ccc(-c2csc(-c3nnn(-c4ccc(C)c(C)c4)c3N)n2)cc1	.	.	27	.
CCOC(=O)C1CCCN(C(=O)CSc2ccc(NC(C)=O)cc2)C1 (stereo not drawn)	66.6	.	.	.
O=S(=O)(NC1CCc2ccccc21)c1ccc(S(=O)(=O)N2CCCC2)cc1 (stereo not drawn)	.	39	.	.
CCOC(=O)C(C#N)C(=O)c1ccc(N)cc1 (stereo not drawn)	/	.	80.0	.
Cc1ccc(-n2c(=O)c3ccc(C(=O)NCc4ccco4)cc3n(Cc3ccccc3F)c2=O)cc1	.	.	.	.
O=C(COc1ccccc1F)OCCN1CCCC1	.	/	.	.
CC(c1n[nH]c(=S)n1Cc1ccccc1)N(C)C (stereo not drawn)	59	.	.	.
COC(=O)c1ccc(NC(=O)C(C)Sc2nc3c(c(=O)[nH]2)CCCC3)cc1 (stereo not drawn)	81.3	.	.	.
Cc1cc(C(=O)Nc2sc3c(c2C#N)CCC3)no1	/	/	/	.
COc1ccc(Cc2nnc3n2N=C(c2ccc(C)c(C)c2)C(C)S3)cc1OC (stereo not drawn)	.	.	87	.
CCNC(=S)Nc1ccccc1	.	.	.	.
O=C(NCc1ccco1)C(=S)N1CCOCC1	76	.	.	.
CC(=O)N1CCc2c(sc(NC(=O)c3ccccc3)c2C(N)=O)C1	/	/	/	.
CCC1CCCCN1C(=O)CSc1nc2c(c(=O)n1-c1ccccc1)SCC2 (stereo not drawn)	/	/	/	.
CCOC(=O)c1c(-c2ccccc2)csc1NC(=O)c1cc(-c2cccc(OC)c2)on1	/	/	71	/
CCCN(CCC)S(=O)(=O)Cc1ccccc1Cl	.	.	.	.
O=c1[nH]c(SCc2ccccc2)nc2c1CCCC2	/	/	.	/
C=Cc1ccc2c(ccn2C(C)=O)c1	.	.	.	.
Cc1[nH]n(-c2ccc(Cl)cc2)c(=O)c1C=O	70.9	.	.	.
O=C1CCCC2=C1C(c1cccs1)C1C(=O)c3ccccc3C1=N2 (stereo not drawn)	/	.	72.0	.
N#C/C(=C(/O)C(F)(F)F)c1nc2ccccc2s1	/	/	/	.
CC(=O)NC1=NN(C(C)=O)C2(S1)C(=O)N(Cc1ccccc1)c1ccccc12 (stereo not drawn)	/	.	.	.
SMILES	MbtI inh	Mtb MenB inh	Polio RdRp inh	AID504770
CC1Sc2nnc(Cc3ccc(Br)cc3)n2N=C1c1ccc(NS(C)(=O)=O)cc1 (stereo not drawn)	.	.	78	.
COc1ccc(CCN(C)c2nc(N)c3c(N)nc(SCC(=O)O)cc3c2C#N)cc1OC	.	.	72.0	.
Oc1ccccc1C1OCC(C2CC=CCC2)CO1 (stereo not drawn)	.	36.4	.	.
CC(C)OC1(O)C(=O)c2ccccc2C(=O)C1(O)OC(C)C (stereo not drawn)	/	.	9.0	.
NC(=O)c1c(NC(=O)c2noc3c2CCCC3)sc2c1CCCC2	/	/	69.0	/
O=C(Nc1nc2ccccc2[nH]1)c1cccc(Oc2ccccc2)c1	.	/	.	.
CC(=O)N(Cc1ccccc1)Cc1cn(-c2ccccc2)nc1-c1cccs1	.	.	.	.
CN1C(=O)NC(=O)/C(=C\C=C\c2ccccc2)C1=O	84	.	.	.
COc1ccc(NC(=O)C2C(c3ccccc3)=C2c2ccccc2)cc1	/	.	.	.
CC(Sc1nc(=O)cc(N)n1-c1ccccc1)C(=O)Nc1ccccc1 (stereo not drawn)	/	/	/	.
Cc1cccc(Cl)c1-n1sc(=O)n(CC2CC2)c1=O	72	.	.	.
Cc1nn(C2CCS(=O)(=O)C2)c2nc(C3CC3)cc(C(=O)O)c12 (stereo not drawn)	.	.	.	.
Cc1ccc(O)c(C(=O)c2cnn(-c3nc(C)cc(=O)[nH]3)c2)c1	.	.	.	.
COc1ccc2c(c1)CCc1c(C(=O)N3C(C)CCCC3C)noc1-2 (stereo not drawn)	.	.	.	-3
O=C(CSc1nc2ccccc2s1)c1ccccc1	/	/	/	.
O=Nc1sc2ccc3ccccc3c2c1O	69	.	.	.
Cc1nc(C)c(CCNC(=O)c2cccs2)s1	.	.	.	.
COc1ccc(/C=C/C(=O)N2c3ccccc3Sc3ccccc32)c(OC)c1	.	.	.	.
CCCC(C(=O)O)N1Cc2ccccc2C1=O (stereo not drawn)	.	.	.	.
COCCNC(=O)Cc1c(C)nc2c(-c3ccccc3)c(C)nn2c1C	.	.	.	.
Cc1ccc(C(=O)N2CCN(c3ncnc4c3cnn4-c3ccccc3)CC2)cc1	.	.	.	-4.2
COc1ccc2c(CC(=O)N[C@@H](Cc3c[nH]c4ccccc34)C(=O)O)coc2c1	.	.	.	.
O=C(Oc1cccc2cccnc12)c1cccc(F)c1	.	/	/	.
Cc1ccc(OC(=O)c2cccnc2)cc1	.	52	.	.
Cc1cccc(C(=O)N(C(=O)c2cccc(C)c2)c2nnnn2C)c1	.	.	.	.
SMILES	MbtI inh	Mtb MenB inh	Polio RdRp inh	AID504770
C1CCN(c2nc(N3CCCC3)nc(N3CCNCC3)n2)C1	.	33	.	.
COC(=O)c1cccc(N2C(=O)C3C4C=CC(C)(O4)C3C2=O)c1 (stereo not drawn)	99	.	.	.
COc1ccc(OC)c(NC(=S)NCCN2CCOCC2)c1	.	.	.	.
O=C(CCc1nc(-c2ccccc2F)no1)N1CCN(C2CCCCC2)CC1	/	/	/	.
c1ccc2sc(N3CCOCC3)nc2c1	/	/	/	.
O=C1NC(=O)C(=Cc2ccc(N3CCCC3)o2)C(=O)N1	.	.	.	.
S=c1nc2c(n[nH]1)c1ccccc1n2Cc1ccccc1	/	.	73.0	.
O=c1c2ccccc2n2c(=S)[nH]nc2n1-c1ccccc1	94	.	89	.
O=c1oc(C23CC4CC(CC(C4)C2)C3)ns1	/	.	73	.
COc1ccc(C=C2C(=O)NC(=O)NC2=O)cc1	.	.	.	.
Clc1ccccc1C1=NC2=S(O1)OC(c1ccccc1Cl)=N2	80.5	.	.	.
Cc1ccc(O)c(C(=O)c2cnn3c(=S)[nH]nc3c2)c1	.	.	71	.
NC(=O)COC(=O)c1cnc(Cl)c(Cl)c1	.	/	.	.
CN(C)CCOC(=O)COc1ccc(Cl)cc1	.	68!	.	.
N#CSc1c(Cl)nc2sccn12	65	/	85	-4.3
O=C(O)C1CCCN(S(=O)(=O)Cc2ccccc2)C1 (stereo not drawn)	.	.	.	.
C=CCn1cnc2c1c(=O)[nH]c(=O)n2C	.	.	.	.
Cc1cc(C(=O)Cn2cnc3sccc3c2=O)c(C)n1-c1ccc2c(c1)OCO2	.	.	.	.
Cc1ncc(CO)c(/C=N/O)c1O	.	.	.	.
